From PubChem BioAssay come the findings set out here.

Assay [1] in a line: HepG2 liver cancer cell viability effects, profiling panel, resazurin fluorescence, 24 h, PK04 Diversity Set (AID 1172). Further: test concentration not given here. The following applies: higher = more signal. (In general: Resazurin is reduced to fluorescent resorufin, in cell work by metabolically active cells.)
Assay [2] can be described thus: basal S. cerevisiae growth modulation, no modifier, primary screen, OD600, strain BY4716, 24 h, basal condition (AID 1173). The note with it: OD600, 24 h, higher = more signal, called active from +8 up or from −8 down.
Assay [3] is described as follows: MM1S myeloma cell viability, profiling panel, resazurin fluorescence, basal, 24 h, PK04 Diversity Set (AID 1174).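 Further: MM1S multiple myeloma cell line; test concentration not given here.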 The note with it: higher = more signal, called active from +8 up or from −8 down.
Assay [4] concerns the target Dihydroorotate dehydrogenase (quinone), mitochondrial (Plasmodium falciparum (isolate 3D7)) (UniProt Q08210). Put plainly: PfDHODH enzyme inhibitors, primary screen, biochemical, C-terminal His tag, absorbance 600 nm (AID 1175).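 Further: recombinant parasite enzyme with a five histidine tag at its C terminus; test concentration not given here.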 The following applies: DCIP absorbance 600 nm, higher = more signal, called active from +8 up or from −8 down.
Assay [5] in a line: P. aeruginosa biofilm formation inhibitors, primary screen, strain PAO1, LB-PBS medium, absorbance 600 nm (AID 1176). Further: test concentration not given here. The following applies: P. aeruginosa PAO1 growth/biofilm, A600, 12 h; higher = more signal.
Assay [6] can be described thus: S. cerevisiae RM11-1a growth modifiers, primary screen, strain RM11-1a, OD600, basal, 24 h (AID 1177).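 Further: cultures grown under basal conditions with no added stressor; test concentration not given here.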 The note with it: OD600, 24 h, higher = more signal, called active from +8 up or from −8 down.
Assay [7] is described as follows: E. coli acrAB mutant growth effects, primary screen, E. coli filamentation inducers, strain DRC39, OD650, 24 h (AID 1178).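 Further: growth measured as culture turbidity by optical density at 650 nm; test concentration not given here.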 The following applies: higher = more signal, called active from +8 up or from −8 down.
Assay [8] in a line: E. coli acrAB mutant growth effects, primary screen, E. coli filamentation inducers, strain DRC39, OD650, 48 h (AID 1179).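 Further: screen aims at cell division blockers that make cells filament.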 The note with it: E. coli DRC39 delta-acrAB growth, higher = more signal, called active from +8 up or from −8 down.
A short description of assay [9]: RPMI8226 myeloma cell viability, profiling panel, resazurin fluorescence, basal, 24 h, PK04 Diversity Set (AID 1180).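 Further: RPMI8826 multiple myeloma cell line at 5000 cells per well; test concentration not given here.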 The note with it: higher = more signal.
For assay [10], the target named is E3 ubiquitin-protein ligase XIAP (Homo sapiens) (UniProt P98170). Put plainly: XIAP binders, primary screen, biophysical, small-molecule microarray, fluorescence 635 nm (AID 1181).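 Further: score merges 667 nm emission and signal to noise over triplicate slides.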 The note with it: small-molecule microarray binding, higher = more signal.

The source made the active and inactive calls. Unless noted, how the calls were made is not given here.

Sequence of E3 ubiquitin-protein ligase XIAP (Homo sapiens) (P98170 whole entry, looked up): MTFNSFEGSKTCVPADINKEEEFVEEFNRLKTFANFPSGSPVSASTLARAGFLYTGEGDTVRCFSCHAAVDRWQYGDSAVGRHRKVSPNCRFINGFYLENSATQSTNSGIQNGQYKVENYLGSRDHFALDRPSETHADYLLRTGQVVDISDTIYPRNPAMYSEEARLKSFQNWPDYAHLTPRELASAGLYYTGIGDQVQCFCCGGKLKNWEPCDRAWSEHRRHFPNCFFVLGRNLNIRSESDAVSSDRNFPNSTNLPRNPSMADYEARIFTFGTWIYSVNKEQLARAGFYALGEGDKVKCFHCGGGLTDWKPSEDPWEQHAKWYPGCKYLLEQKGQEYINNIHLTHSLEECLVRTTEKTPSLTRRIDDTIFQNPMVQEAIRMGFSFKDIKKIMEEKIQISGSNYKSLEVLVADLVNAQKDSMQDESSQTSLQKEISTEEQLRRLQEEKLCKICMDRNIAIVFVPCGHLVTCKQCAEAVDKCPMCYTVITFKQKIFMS
Sequence of Dihydroorotate dehydrogenase (quinone), mitochondrial (Plasmodium falciparum (isolate 3D7)) (Q08210 whole entry, looked up): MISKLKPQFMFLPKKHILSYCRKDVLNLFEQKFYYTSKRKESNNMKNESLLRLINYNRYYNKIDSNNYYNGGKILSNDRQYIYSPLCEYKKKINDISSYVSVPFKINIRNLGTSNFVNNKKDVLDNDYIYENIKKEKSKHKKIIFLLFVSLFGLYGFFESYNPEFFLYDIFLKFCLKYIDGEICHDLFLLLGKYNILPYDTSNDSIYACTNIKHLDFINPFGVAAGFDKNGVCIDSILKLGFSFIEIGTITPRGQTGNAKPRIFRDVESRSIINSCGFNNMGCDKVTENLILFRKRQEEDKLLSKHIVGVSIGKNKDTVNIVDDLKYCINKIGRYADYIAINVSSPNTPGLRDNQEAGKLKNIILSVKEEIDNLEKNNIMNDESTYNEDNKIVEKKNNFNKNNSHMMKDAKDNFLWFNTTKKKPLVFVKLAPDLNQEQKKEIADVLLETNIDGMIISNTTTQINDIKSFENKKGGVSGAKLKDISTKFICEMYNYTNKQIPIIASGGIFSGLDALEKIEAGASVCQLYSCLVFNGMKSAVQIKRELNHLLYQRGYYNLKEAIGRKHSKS

Take `CCOC(=O)C1=CCC(c2ccccc2)N(S(=O)(=O)c2ccc([N+](=O)[O-])cc2)C1` (stereo not given): the z-score in [1] was 0.21; in assay [2], 1.36 (inactive); in assay [3] it was -1.12 (inactive); in assay [5], -0.0196 (inactive); in assay [6], 0.993 (inactive); in [7], -0.495 (inactive). Further, the results for the z-score in [8] and in [9] were 0.0062 (inactive) and -0.927, respectively. For the same compound, the composite z-score in [4] is 0.243 (inactive); in [10], -0.113.

As for `C=C(COC)C(=O)CC[C@@H](OC(=O)c1cccnc1)c1ccccc1OCCO`, the z-score in [1] is -0.956; in [2], -0.585 (inactive); in [3], -3.09 (inactive); in assay [5], 0.519 (inactive); in assay [6], -0.0421 (inactive); in [7], 0.325 (inactive). The z-score in assay [8] is 0.206 (inactive); in [9] it was -3.63. In addition, the composite z-score in assay [4] is -0.4 (inactive); in assay [10], -0.0663.

On to `CCCCCN1CC=CC23O[C@@H]4/C=C\CCC(C)OC(=O)C4[C@H]2C(=O)N(CCCCCCO)[C@@H]3C1=O` (stereo not given in full), for which the z-score in [1] is 1.1; in [2], -0.262 (inactive); in assay [3], 0.798 (inactive); in assay [5] it was 0.165 (inactive); in [6] it was 0.422 (inactive); in assay [7], 1.11 (inactive). Also, the values for the z-score in assay [8] and in [9] were 0.848 (inactive) and 1.26, respectively. In addition, the figures for the composite z-score in [4] and in assay [10] were -1.35 (inactive) and -0.359, respectively.

For `CCOC(=O)C1=C[C@@H](C(C)(C)C)N(S(=O)(=O)c2ccc(C)cc2)[C@H]1c1ccc(C)cc1`, the z-score in [1] is -0.473; in [2] it was 1.01 (inactive); in [3] it was -0.328 (inactive); in assay [5], 0.148 (inactive); in assay [6] it was 0.526 (inactive); in assay [7], -0.617 (inactive). The z-score is -0.823 (inactive) in [8] and -2.18 in assay [9]. Moreover, the composite z-score in [4] was -0.186 (inactive); in assay [10] it was -0.0017.

As for `COc1ccc(C#Cc2ccc3c(c2)[C@]2(C(=O)N3)[C@H](C(=O)N3CCCCCCC3)[C@H]3C(=O)O[C@H](c4ccccc4)[C@H](c4ccccc4)N3[C@@H]2c2ccc(O)cc2)cc1`, the z-score was 0.629 in assay [1]; 0.299 (inactive) in assay [2]; 0.697 (inactive) in [3]; 1.19 (inactive) in assay [5]; 0.136 (inactive) in assay [6]; -0.45 (inactive) in assay [7]. Also, the z-score in [8] is -0.601 (inactive); in [9], 0.428. Moreover, the figures for the composite z-score in [4] and in assay [10] were -8.52 (active) and -0.0149, respectively.

In the case of `Cc1ccc(N2C(=O)c3ccccc3[C@](C)(C(=O)NCc3ccccc3)[C@@H]2c2ccc(CO)cc2)nc1`, the z-score in assay [1] was -0.776; in assay [2], -0.878 (inactive); in assay [3], 1.13 (inactive); in assay [5] it was 0.882 (inactive); in assay [6], 0.741 (inactive); in [7] it was 0.349 (inactive). The z-score is 0.329 (inactive) in assay [8] and 0.994 in [9]. Also, the values for the composite z-score in [4] and in [10] were 1.07 (inactive) and -0.0326, respectively.

Turning to `O=C1O[C@H](c2ccccc2)[C@H](c2ccccc2)N2[C@H]1[C@@H](C(=O)N1CCCCCCC1)[C@]1(C(=O)Nc3ccc(C#CC4(O)CCCCCC4)cc31)[C@H]2c1ccccc1OCCO`, the z-score in [1] was 1.72; in assay [2], 0.893 (inactive); in assay [3] it was -0.382 (inactive); in assay [5], 0.682 (inactive); in [6], 2.45 (inactive); in assay [7], 0.138 (inactive). The figures for the z-score in [8] and in [9] were -1.14 (inactive) and -0.443, respectively. The composite z-score was 0.195 (inactive) in assay [4] and 2.12 in [10].

With `CN1C(=O)C2C=CC(C(O)c3ccc(I)cc3)N(Nc3ccccc3)C2C1=O` (stereo not given), the z-score in assay [1] was -1.25; in [2], -0.245 (inactive); in [3], -0.994 (inactive); in [5], 0.683 (inactive); in [6], -0.0359 (inactive); in assay [7], -1.28 (inactive). In addition, the values for the z-score in [8] and in assay [9] were -1.4 (inactive) and -1.37, respectively. Besides, the figures for the composite z-score in assay [4] and in assay [10] were -0.359 (inactive) and 0.114, respectively.

With `O=C1OCCC/C=C\[C@H]2OC34C=CCN(c5ccc6ccccc6c5)C(=O)[C@H]3N(CCCO)C(=O)[C@@H]4C12` (stereo not given in full), the z-score in [1] was -0.408; in assay [2], 0.556 (inactive); in assay [3] it was -0.104 (inactive); in [5], -0.636 (inactive); in assay [6] it was -1.1 (inactive); in [7] it was -0.0367 (inactive). Also, the z-score in assay [8] was -0.0547 (inactive); in assay [9], 0.375. Moreover, the composite z-score is -0.818 (inactive) in assay [4] and -0.332 in assay [10].

Consider `[N-]=[N+]=NCc1ccccc1[C@@H]1OC(c2ccc(OCCCO)cc2)=N[C@]1(Cc1ccccc1N=[N+]=[N-])C(=O)NCCN1CCOCC1`, for which the z-score in assay [1] was -0.591; in [2] it was -2.33 (inactive); in [3] it was 0.0903 (inactive); in [5], 0.385 (inactive); in assay [6], -0.186 (inactive); in assay [7] it was 0.191 (inactive). The results for the z-score in assay [8] and in assay [9] were -0.215 (inactive) and -0.846, respectively. Further, the composite z-score in [4] was -0.549 (inactive); in assay [10] it was -0.0826.

For `CCCCC(=C=CC[C@H](O)c1ccc(OCCO)cc1)C[C@H](O)c1cc(Cl)cc(Cl)c1O`, the z-score in assay [1] was 0.984; in [2] it was -4.58 (inactive); in assay [3], 0.437 (inactive); in [5], 0.579 (inactive); in assay [6], -0.674 (inactive); in assay [7], 0.947 (inactive). In addition, the figures for the z-score in assay [8] and in assay [9] were 0.514 (inactive) and 1.36, respectively. The results for the composite z-score in assay [4] and in assay [10] were -1.74 (inactive) and -0.0773, respectively.
